# Measurements published in PubChem BioAssay (EPA / NIEHS).
# Where “and” joins values, the source holds several entries; their conditions need not be identical. Equal entries are not always repeated. Some structures have more than one record in an assay (separate samples or runs), and their calls can disagree. Calls of active or inactive are those of the source. Rule for the calls: active = hit-call score of the fitted dose curve at least 0.9, where 1 is the maximum; inactive = score below 0.9.
# Molecular target: Transcription factor E2F1 (Homo sapiens) (UniProt Q01094)
# Sequence (Q01094 whole entry, looked up): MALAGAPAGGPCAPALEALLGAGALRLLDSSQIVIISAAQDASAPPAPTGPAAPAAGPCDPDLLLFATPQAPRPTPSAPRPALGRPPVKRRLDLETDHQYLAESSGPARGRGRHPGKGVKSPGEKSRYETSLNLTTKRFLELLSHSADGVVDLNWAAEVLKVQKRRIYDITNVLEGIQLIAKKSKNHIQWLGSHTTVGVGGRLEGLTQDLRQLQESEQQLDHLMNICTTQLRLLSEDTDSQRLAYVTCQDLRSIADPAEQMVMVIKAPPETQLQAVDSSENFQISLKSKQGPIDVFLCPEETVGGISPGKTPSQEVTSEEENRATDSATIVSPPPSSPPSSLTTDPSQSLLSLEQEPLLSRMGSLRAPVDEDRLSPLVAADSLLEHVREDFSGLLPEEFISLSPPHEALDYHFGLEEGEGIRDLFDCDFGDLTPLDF
# Assay: ATG_E2F_CIS: Attagene CIS-FACTORIAL HepG2 Assay for human E2F Transcription Factor 1 (AID 2282935)
# Settings: HepG2 Attagene cis-reporter, E2F reporter RNA transcripts; actives raise or lower the signal
# Protocol: ATG_CIS is a cell-based, multiplexed-readout assay that uses HepG2, a human liver cell line, with measurements taken at 24 hours after chemical dosing in a 24-well plate.ATG_E2F_CIS is one of 52 assay component(s) measured or calculated from the ATG_CIS assay. It is designed to make measurements of mRNA induction, a form of inducible reporter, as detected with fluorescence intensity signals by Reverse transcription polymerase chain reaction (RT-PCR) and Capillary electrophoresis technology.Data from the assay component ATG_E2F_CIS was analyzed into 1 assay endpoint. This assay endpoint, ATG_E2F_CIS, was analyzed with bidirectional fitting relative to DMSO as the negative control and baseline of activity. Using a type of inducible reporter, measures of mRNA for gain or loss-of-signal activity can be used to understand the reporter gene at the transcription factor-level as they relate to the gene E2F1. Furthermore, this assay endpoint can be referred to as a primary readout, because this assay has produced multiple assay endpoints where this one serves a reporter gene function. To generalize the intended target to other relatable targets, this assay endpoint is annotated to the dna binding intended target family, where the subfamily is E2F transcription factor.
# Human liver HepG2 cells are transiently transfected with multiple reporter transcription units (MRTUs) in 6-well plates using FuGene 6 reagent (Roche; 3 ml FuGene/1 mg DNA). The MRTU constructs are regulated by a cis-regulating element (promoter). […] A major difference between the CIS and TRANS system is that in CIS activities of endogenous TFs are measured, whereas the TRANS assay evaluates changes in activities of exogenous, chimeric NR-Gal4 proteins. […] At the end of 24 hour incubation, total RNA was isolated using TriZol reagent (Invitrogen). The isolated RNA is then reverse-transcribed using oligo(dT) primer and Mo-MLV reverse transcriptase (Invitrogen) with DNAse I (Ambion) treatment for 30 min. The one-tenth of the produced cDNA was amplified by PCR using Taq DNA polymerase (Invitrogen) and two reporter sequence-specific primers. The PCR products were fluorescently labeled by primer extension with 6-arboxyfluorescein (6-FAM) 5'-labeled reporter sequence-specific primer (2 min at 95 C, 20 s at 68 C and 10 min at 72 C) and these products were digested with 5U of HpaI (New England Biolabs) for 2h at 37 C. The fragments were purified using Qiaquick PCR columns (Qiagen), analyzed on an ABI 3130xL genetic analyzer (Applied Biosystems) with peak positions identified by using a set of X-rhodamine (ROX)-labeled MapMarker1000 molecular weight standards (BioVentures). The raw capillary electrophoresis data was processed using Attagraph software (Attagene).
Compound,outcome,AC50
CCCCCCCCCl,inactive,–
NC(=S)Nc1ccccc1,inactive,–
C=CCc1ccc(OC)cc1,inactive,–
Cc1cc(=O)[nH]o1,inactive,–
O=[N+]([O-])c1ccc(O)c([N+](=O)[O-])c1,inactive,–
Cc1ccccc1C(=O)Nc1cccc(OC(C)C)c1,inactive,–
CCCCC(CC)CO[N+](=O)[O-] (stereo not given),inactive,–
ClC(Cl)=C(Cl)C(Cl)=C(Cl)Cl,inactive,–
C[C@H]1CCCC(=O)CCC/C=C/c2cc(O)cc(O)c2C(=O)O1,inactive,–
O=C(O)Cc1ccccc1,inactive,–
CC(C)(C)CC(C)(C)c1ccc(O)cc1,inactive,–
CNC(=O)O/N=C/C(C)(C)S(C)=O (stereo not given),inactive,–
Clc1nc(Cl)nc(Cl)n1,inactive,–
COc1ccc(C=O)cc1,inactive,–
CCC[CH2][Sn]([CH2]CCC)([CH2]CCC)[O]C(=O)c1ccccc1,inactive,–
CCOP(=S)(OCC)SCCS(=O)(=O)CC,inactive,–
O=S(=O)(c1ccc(Cl)cc1)c1ccc(Cl)cc1,inactive,–
CC(C)C1CCC(Cc2ccc(Cl)cc2)C1(O)Cn1cncn1 (stereo not given),inactive,–
CC(=O)C(Cl)C(=O)N(C)C (stereo not given),inactive,–
Cc1cc(Cl)ccc1O[C@H](C)C(=O)O,inactive,–

Compound,outcome,AC50
Nc1ccc(Cl)cc1C(=O)c1ccccc1,inactive,–
Cn1sc(Cl)cc1=O,inactive,–
CCC(C)(C)c1ccc(O)c(C(C)(C)CC)c1,inactive,–
OCC(O)CCl (stereo not given),inactive,–
COP(=S)(OC)Oc1ccc(S(=O)(=O)N(C)C)cc1,inactive,–
COC[C@H](C)N(C(=O)CCl)c1c(C)csc1C,inactive,–
O=C(Nc1ccc2[nH]ccc2c1)c1cc2cc(F)ccc2n1Cc1cccc(F)c1,inactive,–
CCOC(=O)Nc1cccc(OC(=O)Nc2ccccc2)c1,inactive,–
Fc1ccc(C2(Cn3cncn3)OC2c2ccccc2Cl)cc1 (stereo not given),inactive,–
CC(C)(c1ccccc1)c1ccc(O)c(C(C)(C)c2ccccc2)c1,inactive,–
C[C@]12CCC(=O)C[C@@H]1CC[C@@H]1[C@@H]2CC[C@]2(C)[C@@H](O)CC[C@@H]12,inactive,–
C[C@@H]1C[C@@H]([C@H](O)CC2CC(=O)NC(=O)C2)C(=O)[C@@H](C)C1,inactive,573 nM (active) and 632 nM (active)
c1cc[c]([Hg][c]2ccccc2)cc1,inactive,–
Cl/C=C\C[N+]12CN3CN(CN(C3)C1)C2,inactive,–
Nc1cccc(Cl)c1,inactive,–
CCC(=O)C(CC(C)N(C)C)(c1ccccc1)c1ccccc1 (stereo not given),inactive,–
C=C(C)C(=O)[O][Sn]([CH2]CCC)([CH2]CCC)[CH2]CCC,inactive,–
COc1cc(-c2ccc(N)c(OC)c2)ccc1N,inactive,–
O=C(OC1CCCCC1)c1ccccc1C(=O)OC1CCCCC1,–,187 µM (active)
